This note sets out measurements from PubChem BioAssay (EPA / NIEHS).

Each structure is given as a SMILES string. Results filed as inconclusive are left out. Active and inactive are the calls of the source. The calls were made as follows: active = hit-call score of the fitted dose curve at least 0.9, where 1 is the maximum; inconclusive = response in the unintended direction; inactive = score below 0.9.

Broadly, the AC50 is the concentration giving half of the maximal activity seen.

Assay [1] concerns the target human Matrix Metalloproteinase-2 (MMP2), MMP2 (gene 4313) (UniProt P08253). As to the kind of experiment: NVS_ENZ_hMMP2: NovaScreen (NVS) Enzymatic Assay for human Matrix Metalloproteinase-2 (MMP2) (AID 2283184). The method, boiled down: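 Cell-free recombinant MMP2 activity with a fluorescent substrate, read 1 h after dosing. Primary screen in duplicate at 25 uM; actives then run in concentration series; loss of signal fitted versus DMSO.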

In assay [2] the target is human Matrix Metalloproteinase-3 (MMP3), MMP3 (gene 4314) (UniProt P08254). Nature of the assay: NVS_ENZ_hMMP3: NovaScreen (NVS) Enzymatic Assay for human Matrix Metalloproteinase-3 (MMP3) (AID 2283185). The method, boiled down: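 Cell-free recombinant human MMP3 activity, fluorescence intensity read 1 h after dosing. Primary screen duplicate at 25 uM, actives retested in concentration series; loss of signal vs DMSO baseline.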
Chain of human Matrix Metalloproteinase-3 (MMP3), MMP3 (gene 4314) (P08254 whole entry, looked up): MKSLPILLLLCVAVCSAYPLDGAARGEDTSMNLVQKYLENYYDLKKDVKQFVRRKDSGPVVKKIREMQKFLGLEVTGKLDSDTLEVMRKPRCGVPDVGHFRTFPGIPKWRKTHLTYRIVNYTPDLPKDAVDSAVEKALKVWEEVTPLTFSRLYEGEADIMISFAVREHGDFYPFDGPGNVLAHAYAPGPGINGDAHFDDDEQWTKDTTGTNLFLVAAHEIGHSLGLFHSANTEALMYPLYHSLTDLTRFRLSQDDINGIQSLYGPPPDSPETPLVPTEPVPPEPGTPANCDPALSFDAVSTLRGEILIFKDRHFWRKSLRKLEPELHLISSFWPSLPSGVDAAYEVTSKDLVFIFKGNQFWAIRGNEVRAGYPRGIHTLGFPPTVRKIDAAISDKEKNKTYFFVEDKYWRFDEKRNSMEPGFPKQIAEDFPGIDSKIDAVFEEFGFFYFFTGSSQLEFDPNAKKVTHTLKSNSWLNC

Assay [3] deals with human NIMA (Never In Mitosis Gene A)-Related Kinase 2 (NEK2), NEK2 (gene 4751) (UniProt P51955). Nature of the assay: NVS_ENZ_hNEK2: NovaScreen (NVS) Enzymatic Assay for human NIMA (Never In Mitosis Gene A)-Related Kinase 2 (NEK2) (AID 2283188). The method, boiled down:
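Cell-free NEK2 enzyme activity after 1 h exposure, read by fluorescence with electrophoretic mobility shift separating substrate and product. Primary screen in duplicate at 25 uM; actives then run as concentration series. Loss of signal versus DMSO scored.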

Assay [4] deals with human Phosphodiesterase 5 (PDE5), PDE5A (gene 8654) (UniProt O76074). Nature of the assay: NVS_ENZ_hPDE5: NovaScreen (NVS) Enzymatic Assay for human Phosphodiesterase 5 (PDE5) (AID 2283194). The method, boiled down:
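Recombinant human PDE5 with specific substrate, read 1 h after dosing by fluorescence with electrophoretic mobility-shift separation of substrate and product. Initial single-concentration duplicate screen at 25 uM, actives followed in concentration series; loss of activity versus DMSO.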

For assay [5], the target named is Collagenase 3 (Homo sapiens) (UniProt P45452). Nature of the assay: NVS_ENZ_hMMP13: NovaScreen (NVS) Enzymatic Assay for human Matrix Metalloproteinase-13 (MMP13) (AID 2283182). In outline:
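Recombinant MMP13 cleaving fluorescent substrate, cell-free, measured 1 h after dosing. Primary duplicate screen at 25 uM; actives tested in concentration-response up to 50 uM; loss of signal relative to DMSO.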

The target in assay [6] is human Matrix Metalloproteinase-9 (MMP9), MMP9 (gene 4318) (UniProt P14780). Nature of the assay: NVS_ENZ_hMMP9: NovaScreen (NVS) Enzymatic Assay for human Matrix Metalloproteinase-9 (MMP9) (AID 2283190).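 Also: cell-free recombinant MMP9 protease activity read by fluorescent substrate signal; active means inhibition seen as loss of fluorescence signal versus DMSO.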 The method, boiled down:
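Extracted enzyme, fluorescent substrate, 1 h post-dose read. Single conc 25 uM in duplicate, then concentration series for actives. Activity = signal loss relative to DMSO negative control.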

The target of assay [7] is human Protein Phosphatase, Mg2+/Mn2+ Dependent 1A (PPM1A), PPM1A (gene 5494) (UniProt P35813). Nature of the assay: NVS_ENZ_hPPM1A: NovaScreen (NVS) Enzymatic Assay for human Protein Phosphatase, Mg2+/Mn2+ Dependent 1A (PPM1A) (AID 2283198). In outline: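 Cell-free recombinant PPM1A phosphatase assay with fluorescent substrate, read 1 h after dosing by electrophoretic mobility shift. Chemicals screened in duplicate at 25 uM, then in concentration-response up to 50 uM; loss of activity versus DMSO.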
Chain of human Protein Phosphatase, Mg2+/Mn2+ Dependent 1A (PPM1A), PPM1A (gene 5494) (P35813 whole entry, looked up): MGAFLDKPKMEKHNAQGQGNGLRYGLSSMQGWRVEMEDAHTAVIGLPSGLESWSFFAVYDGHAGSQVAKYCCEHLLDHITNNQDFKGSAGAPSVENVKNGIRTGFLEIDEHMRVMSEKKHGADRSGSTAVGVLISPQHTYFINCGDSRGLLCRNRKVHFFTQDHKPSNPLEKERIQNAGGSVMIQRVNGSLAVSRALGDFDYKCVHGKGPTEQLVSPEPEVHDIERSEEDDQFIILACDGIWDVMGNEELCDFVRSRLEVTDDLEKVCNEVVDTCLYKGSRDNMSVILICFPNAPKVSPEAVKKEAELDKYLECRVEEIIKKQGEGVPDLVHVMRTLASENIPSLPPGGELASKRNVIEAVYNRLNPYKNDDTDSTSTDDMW

Assay [8] addresses Serine/threonine-protein phosphatase PP1-alpha catalytic subunit (Homo sapiens) (UniProt P62136). Nature of the assay: NVS_ENZ_hPPP1CA: NovaScreen (NVS) Enzymatic Assay for human Protein Phosphatase 1 Aatalytic subunit Alpha (PPP1CA) (AID 2283200). In outline:
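Recombinant enzyme activity read by fluorescence with electrophoretic mobility shift separating substrate from product, 1.33 h after dosing; loss of signal vs DMSO baseline. Primary screen in duplicate at 25 uM; actives retested in concentration-response up to 50 uM.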

Assay [9] deals with human Matrix Metalloproteinase-7 (MMP7), MMP7 (gene 4316) (UniProt P09237). As to the kind of experiment: NVS_ENZ_hMMP7: NovaScreen (NVS) Enzymatic Assay for human Matrix Metalloproteinase-7 (MMP7) (AID 2283183). In outline: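 Cell-free fluorescence enzymatic assay read 1 h after compound addition, activity loss analyzed against DMSO. Primary duplicate testing at 25 uM; compounds meeting threshold rerun in singleton concentration-response up to 50 uM.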
Chain of human Matrix Metalloproteinase-7 (MMP7), MMP7 (gene 4316) (P09237 whole entry, looked up): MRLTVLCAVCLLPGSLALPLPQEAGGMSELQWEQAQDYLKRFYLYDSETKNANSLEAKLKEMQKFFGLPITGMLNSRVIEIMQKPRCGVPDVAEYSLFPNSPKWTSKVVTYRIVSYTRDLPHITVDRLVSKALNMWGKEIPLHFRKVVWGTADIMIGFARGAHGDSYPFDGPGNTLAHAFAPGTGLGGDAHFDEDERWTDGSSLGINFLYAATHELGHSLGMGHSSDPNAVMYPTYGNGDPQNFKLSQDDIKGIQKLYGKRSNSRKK

In a further assay the target is PPP2CA (gene 5515) (UniProt P67775). As to the kind of experiment: NVS_ENZ_hPPP2CA: NovaScreen (NVS) Enzymatic Assay for human Protein Phosphatase 2 Aatalytic subunit Alpha (PPP2CA) (AID 2283199). In outline: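 Recombinant human PPP2CA with fluorescent substrate; product separated from substrate by electrophoretic mobility shift, read 1.33 h after dosing. Duplicate single-point at 25 uM, then singleton concentration-response up to 50 uM; loss of signal versus DMSO.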
Chain of PPP2CA (gene 5515) (P67775 whole entry, looked up): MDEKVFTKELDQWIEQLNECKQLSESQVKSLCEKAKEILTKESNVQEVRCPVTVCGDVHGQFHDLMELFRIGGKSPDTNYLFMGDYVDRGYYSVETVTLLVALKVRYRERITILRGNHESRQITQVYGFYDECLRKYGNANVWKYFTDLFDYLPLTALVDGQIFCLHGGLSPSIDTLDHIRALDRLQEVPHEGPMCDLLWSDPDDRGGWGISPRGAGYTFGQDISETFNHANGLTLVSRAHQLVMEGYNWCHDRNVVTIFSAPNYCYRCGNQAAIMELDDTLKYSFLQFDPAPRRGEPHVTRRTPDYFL

Assay [10] has as its target human Mitogen- and Stress-activated Protein Kinase-1 (Msk1), RPS6KA5 (gene 9252) (UniProt O75582). As to the kind of experiment: NVS_ENZ_hMsk1: NovaScreen (NVS) Enzymatic Assay for human Mitogen- and Stress-activated Protein Kinase-1 (Msk1) (AID 2283187). In outline:
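Recombinant kinase with fluorescent substrate; product separated by electrophoretic mobility shift, read 1 h after dosing. Screened in duplicate at 25 uM; hits (e.g. ≥30% inhibition) tested in concentration–response up to 50 uM. DMSO baseline.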

Assay [11] has as its target cAMP-dependent protein kinase catalytic subunit alpha (Homo sapiens) (UniProt P17612). Nature of the assay: NVS_ENZ_hPKA: NovaScreen (NVS) Enzymatic Assay for human Protein Kinase A (PKA) (AID 2283192). The method, boiled down:
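Recombinant human PKA with specific fluorescent substrate, product separated by electrophoretic mobility shift, read 1 h after dosing. Primary screen at 25 uM in duplicate; actives then run in concentration-response up to 50 uM, activity relative to DMSO.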

The target in assay [12] is human Protein Tyrosine Phosphatase Non-receptor Type 1 (PTPN1), PTPN1 (gene 5770) (UniProt P18031). Nature of the assay: NVS_ENZ_hPTPN1: NovaScreen (NVS) Enzymatic Assay for human Protein Tyrosine Phosphatase Non-receptor Type 1 (PTPN1) (AID 2283201). The method, boiled down: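 Cell-free fluorogenic-substrate activity assay on recombinant enzyme, read 1.33 h after dosing by fluorescence and electrophoretic mobility shift; loss of signal vs DMSO baseline. Primary screen in duplicate at 25 uM, hits then run in concentration-response up to 50 uM.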
Chain of human Protein Tyrosine Phosphatase Non-receptor Type 1 (PTPN1), PTPN1 (gene 5770) (P18031 whole entry, looked up): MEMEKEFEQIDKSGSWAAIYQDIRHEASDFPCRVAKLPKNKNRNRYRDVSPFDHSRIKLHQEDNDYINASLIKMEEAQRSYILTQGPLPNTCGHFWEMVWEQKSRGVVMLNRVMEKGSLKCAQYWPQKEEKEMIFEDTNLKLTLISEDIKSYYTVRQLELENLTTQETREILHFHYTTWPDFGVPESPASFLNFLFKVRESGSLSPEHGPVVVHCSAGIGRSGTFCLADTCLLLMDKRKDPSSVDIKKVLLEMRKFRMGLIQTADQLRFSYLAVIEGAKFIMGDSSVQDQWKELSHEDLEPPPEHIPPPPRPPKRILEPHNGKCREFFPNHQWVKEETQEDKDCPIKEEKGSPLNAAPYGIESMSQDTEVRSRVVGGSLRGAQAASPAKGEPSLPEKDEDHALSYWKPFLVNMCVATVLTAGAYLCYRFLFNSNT

Assay [13] addresses Tyrosine-protein phosphatase non-receptor type 11 (Homo sapiens) (UniProt Q06124). Nature of the assay: NVS_ENZ_hPTPN11: NovaScreen (NVS) Enzymatic Assay for human Protein Tyrosine Phosphatase Non-receptor Type 11 (PTPN11) (AID 2283202). In outline: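 Recombinant human PTPN11 activity on a fluorescent substrate, with substrate/product separated by electrophoretic mobility shift; read 0.5 h after dosing, loss of signal vs DMSO. Duplicate 25 uM screen, then concentration-response up to 50 uM.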

The target in assay [14] is Tyrosine-protein phosphatase non-receptor type 12 (Homo sapiens) (UniProt Q05209). As to the kind of experiment: NVS_ENZ_hPTPN12: NovaScreen (NVS) Enzymatic Assay for human Protein Tyrosine Phosphatase Non-receptor Type 12 (PTPN12) (AID 2283204). The method, boiled down:
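Single-concentration duplicates (25 uM) preceded singleton concentration-response up to 50 uM for chemicals passing threshold. Cell-free recombinant PTPN12 activity was read 1.33 h after dosing via fluorescence after mobility-shift separation; loss of signal versus DMSO.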

Assay [15] addresses human p21 Activated Kinase 4 (PAK4), PAK4 (gene 10298) (UniProt O96013). Nature of the assay: NVS_ENZ_hPAK4: NovaScreen (NVS) Enzymatic Assay for human p21 Activated Kinase 4 (PAK4) (AID 2283189). In outline:
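Cell-free recombinant human PAK4 activity assay; fluorescent substrate and product separated by electrophoretic mobility shift, read 1 h after dosing. Initially tested in duplicate at 25 uM, relative to DMSO baseline.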

Assay [16] concerns the target human Phosphodiesterase 4A1 (PDE4A1), PDE4A (gene 5141) (UniProt P27815). Nature of the assay: NVS_ENZ_hPDE4A1: NovaScreen (NVS) Enzymatic Assay for human Phosphodiesterase 4A1 (PDE4A1) (AID 2283191). The method, boiled down: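 Cell-free recombinant human PDE4A1 with fluorescent substrate; product separated by electrophoretic mobility shift, 1 h. Screened at 25 uM, then up to 50 uM in concentration-response; loss of signal fitted against DMSO.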

Assay [17] addresses human Phosphodiesterase 10 (PDE10), PDE10A (gene 10846) (UniProt Q9Y233). As to the kind of experiment: NVS_ENZ_hPDE10: NovaScreen (NVS) Enzymatic Assay for human Phosphodiesterase 10 (PDE10) (AID 2283195). The method, boiled down: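 Recombinant human PDE10 with fluorescent substrate, 1 h, product separated by electrophoretic mobility shift. Loss of enzyme activity fitted against DMSO; initial screen 25 uM in duplicate, actives run to 50 uM maximum.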

Assay [18] addresses human Phosphoinositide 3-kinase alpha (PI3Ka), PIK3CA (gene 5290) (UniProt P42336). As to the kind of experiment: NVS_ENZ_hPI3Ka: NovaScreen (NVS) Enzymatic Assay for human Phosphoinositide 3-kinase alpha (PI3Ka) (AID 2283196). The method, boiled down:
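Fluorescence/mobility-shift readout of substrate conversion by recombinant enzyme, 1 h post-dosing. Primary screen in duplicate at 25 uM; actives (e.g. ≥30% inhibition) retested in singleton concentration-response, top concentration 50 uM.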

For assay [19], the target named is human Phosphatase and Tensin Homolog (PTEN), PTEN (gene 5728) (UniProt P60484). Nature of the assay: NVS_ENZ_hPTEN: NovaScreen (NVS) Enzymatic Assay for human Phosphatase and Tensin Homolog (PTEN) (AID 2283203). The method, boiled down:
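Cell-free recombinant human PTEN with fluorescent substrate; product separated by electrophoretic mobility shift and read by fluorescence 1 h after dosing. Primary screen in duplicate at 25 uM, actives followed in concentration series versus DMSO.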

Chain of human Matrix Metalloproteinase-2 (MMP2), MMP2 (gene 4313) (P08253 whole entry, looked up): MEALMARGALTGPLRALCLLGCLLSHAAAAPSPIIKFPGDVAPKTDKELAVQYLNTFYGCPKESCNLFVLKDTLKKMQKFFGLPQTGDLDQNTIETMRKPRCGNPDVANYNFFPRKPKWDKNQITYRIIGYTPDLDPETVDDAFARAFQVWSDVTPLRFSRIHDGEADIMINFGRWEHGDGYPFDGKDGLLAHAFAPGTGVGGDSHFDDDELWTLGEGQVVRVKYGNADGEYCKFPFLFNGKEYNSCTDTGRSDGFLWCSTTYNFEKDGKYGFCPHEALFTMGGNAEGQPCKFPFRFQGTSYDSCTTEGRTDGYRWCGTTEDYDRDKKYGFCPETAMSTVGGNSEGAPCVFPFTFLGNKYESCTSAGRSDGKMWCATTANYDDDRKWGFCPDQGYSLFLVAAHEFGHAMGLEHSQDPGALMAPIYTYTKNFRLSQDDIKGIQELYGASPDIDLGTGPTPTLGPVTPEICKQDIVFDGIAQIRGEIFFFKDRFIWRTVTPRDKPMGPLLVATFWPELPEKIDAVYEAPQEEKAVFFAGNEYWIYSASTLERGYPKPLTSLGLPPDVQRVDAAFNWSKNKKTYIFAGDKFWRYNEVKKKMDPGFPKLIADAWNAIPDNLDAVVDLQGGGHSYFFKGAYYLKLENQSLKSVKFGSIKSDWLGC
Chain of human Matrix Metalloproteinase-9 (MMP9), MMP9 (gene 4318) (P14780 whole entry, looked up): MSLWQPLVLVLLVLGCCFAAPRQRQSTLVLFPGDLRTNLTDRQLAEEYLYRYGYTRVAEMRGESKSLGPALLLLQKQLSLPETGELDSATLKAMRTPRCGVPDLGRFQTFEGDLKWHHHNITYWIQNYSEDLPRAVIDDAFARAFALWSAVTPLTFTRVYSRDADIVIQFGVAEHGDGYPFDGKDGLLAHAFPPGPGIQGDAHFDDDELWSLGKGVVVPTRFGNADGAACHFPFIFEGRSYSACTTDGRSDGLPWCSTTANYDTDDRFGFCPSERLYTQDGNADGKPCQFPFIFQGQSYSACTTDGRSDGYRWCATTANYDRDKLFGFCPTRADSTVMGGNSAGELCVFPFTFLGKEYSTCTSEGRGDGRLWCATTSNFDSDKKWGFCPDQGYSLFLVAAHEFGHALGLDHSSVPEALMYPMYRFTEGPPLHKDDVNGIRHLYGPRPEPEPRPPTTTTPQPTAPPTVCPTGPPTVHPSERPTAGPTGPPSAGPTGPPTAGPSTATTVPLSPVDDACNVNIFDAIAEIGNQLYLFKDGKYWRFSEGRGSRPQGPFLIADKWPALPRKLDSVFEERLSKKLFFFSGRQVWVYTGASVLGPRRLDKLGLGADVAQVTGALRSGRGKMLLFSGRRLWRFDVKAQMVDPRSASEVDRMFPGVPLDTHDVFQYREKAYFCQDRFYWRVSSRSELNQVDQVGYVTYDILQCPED
Chain of Serine/threonine-protein phosphatase PP1-alpha catalytic subunit (Homo sapiens) (P62136 whole entry, looked up): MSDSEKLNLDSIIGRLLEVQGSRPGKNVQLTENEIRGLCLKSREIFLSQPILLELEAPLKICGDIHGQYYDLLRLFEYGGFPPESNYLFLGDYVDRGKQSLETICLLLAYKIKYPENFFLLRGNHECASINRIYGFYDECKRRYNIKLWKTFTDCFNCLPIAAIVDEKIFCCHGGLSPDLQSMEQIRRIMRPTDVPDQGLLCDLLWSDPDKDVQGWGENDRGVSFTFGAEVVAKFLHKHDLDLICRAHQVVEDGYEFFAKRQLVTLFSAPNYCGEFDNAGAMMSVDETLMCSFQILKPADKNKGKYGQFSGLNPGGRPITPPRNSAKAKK
Chain of human Mitogen- and Stress-activated Protein Kinase-1 (Msk1), RPS6KA5 (gene 9252) (O75582 whole entry, looked up): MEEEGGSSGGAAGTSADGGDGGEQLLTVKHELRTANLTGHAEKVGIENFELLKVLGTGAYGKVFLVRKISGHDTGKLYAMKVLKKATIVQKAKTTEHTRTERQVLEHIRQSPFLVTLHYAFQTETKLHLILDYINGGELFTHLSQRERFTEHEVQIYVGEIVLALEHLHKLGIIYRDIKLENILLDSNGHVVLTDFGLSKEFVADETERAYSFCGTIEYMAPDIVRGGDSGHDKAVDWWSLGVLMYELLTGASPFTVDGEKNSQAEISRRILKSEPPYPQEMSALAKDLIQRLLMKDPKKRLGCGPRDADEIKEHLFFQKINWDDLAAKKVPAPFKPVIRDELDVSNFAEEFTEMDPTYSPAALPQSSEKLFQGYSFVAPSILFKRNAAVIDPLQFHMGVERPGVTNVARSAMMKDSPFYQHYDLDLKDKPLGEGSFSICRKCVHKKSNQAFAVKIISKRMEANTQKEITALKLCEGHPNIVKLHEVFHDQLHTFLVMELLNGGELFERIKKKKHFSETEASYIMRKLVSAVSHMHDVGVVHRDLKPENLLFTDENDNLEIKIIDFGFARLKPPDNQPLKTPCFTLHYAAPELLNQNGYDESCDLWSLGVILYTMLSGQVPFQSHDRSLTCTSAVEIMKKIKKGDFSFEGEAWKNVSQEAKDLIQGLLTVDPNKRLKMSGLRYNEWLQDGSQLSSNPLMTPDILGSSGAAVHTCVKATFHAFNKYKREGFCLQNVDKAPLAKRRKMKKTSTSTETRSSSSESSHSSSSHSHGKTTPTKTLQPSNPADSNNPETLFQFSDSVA
Chain of human NIMA (Never In Mitosis Gene A)-Related Kinase 2 (NEK2), NEK2 (gene 4751) (P51955 whole entry, looked up): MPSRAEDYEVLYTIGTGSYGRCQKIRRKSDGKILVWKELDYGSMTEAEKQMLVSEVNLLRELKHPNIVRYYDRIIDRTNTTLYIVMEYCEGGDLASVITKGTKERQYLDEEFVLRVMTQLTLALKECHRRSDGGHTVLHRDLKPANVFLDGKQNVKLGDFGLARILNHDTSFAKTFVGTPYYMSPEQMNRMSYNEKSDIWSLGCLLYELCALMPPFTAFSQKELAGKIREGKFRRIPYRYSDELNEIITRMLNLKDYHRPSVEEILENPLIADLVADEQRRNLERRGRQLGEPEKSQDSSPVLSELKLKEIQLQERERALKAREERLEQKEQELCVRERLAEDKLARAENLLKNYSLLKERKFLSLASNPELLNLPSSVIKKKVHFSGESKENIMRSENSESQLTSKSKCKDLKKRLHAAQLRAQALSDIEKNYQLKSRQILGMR

Consider `CC(C)(C)C(O)(CCc1ccc(Cl)cc1)Cn1cncn1` (configuration not stated), for which the molecule was called inactive in assay [1] and in assay [2].

Take `CCCCC(CC)COC(=O)c1ccc(C(=O)OCC(CC)CCCC)c(C(=O)OCC(CC)CCCC)c1` (configuration not stated): the outcome in [3] and in assay [4] was inactive.

As to `Cc1ccc(N=C=O)cc1N=C=O`, the AC50 is 4.21 µM (active) in assay [5], 10.3 µM (active) in [1] and 40 µM (active) in assay [2]. In addition, the molecule was classed as inactive in [6], in [7] and in assay [8].

For the molecule `CC(C)COC(=O)c1ccccc1C(=O)OCC(C)C`, the call in assay [9] was inactive.

Turning to `[As]#[In]`, the outcome in assay [9] was inactive.

Consider `c1ccc2c(c1)-c1cccc3cccc-2c13`, for which the AC50 in assay [2] was 5.24 µM (active).

Take `CN(C)[C@@H]1C(=O)C(C(N)=O)=C(O)[C@@]2(O)C(=O)C3=C(O)c4c(O)cccc4[C@@](C)(O)[C@H]3C[C@@H]12`: the result in assay [5] and in [2] was inactive.

With `Clc1ccc(C(c2ccc(Cl)cc2)C(Cl)(Cl)Cl)cc1`, the molecule was called inactive in assay [1] and in assay [6].

Regarding `Nc1ccc(Oc2ccc(N)cc2)cc1`, the AC50 in assay [1] is 19.2 µM (active).

For `O=C(Nc1ccccc1)c1ccccc1I`, the call in [5] and in [9] was inactive.

Regarding `ClCCOCCCl`, the molecule was classed as inactive in assay [2].

Regarding `Clc1ccc(Cl)c(Cl)c1`, the outcome (in assay [2]; with PPP2CA (gene 5515)) was inactive.

For the molecule `CNC(=O)Oc1cccc2c1OC(C)(C)C2`, the result in [1] was inactive.

In the case of `CCN(CC)N=O`, the outcome (in [10]; in assay [11]; in assay [4]; with PPP2CA (gene 5515); in assay [12]; in assay [13]) was inactive. Besides, the outcome in assay [14] was inactive.

As for `CCOc1cccc(C2(N3CCN(c4ccccc4)CC3)CCC(C)CC2)c1` (configuration not stated), the AC50 in assay [5] was 17.7 µM (active). The molecule was called inactive in assay [11] and in assay [7].

As to `CCNS(=O)(=O)C(F)(F)C(F)(F)C(F)(F)C(F)(F)C(F)(F)C(F)(F)C(F)(F)C(F)(F)F`, the result in assay [9], in assay [10], in [3], in assay [15], in assay [16] and in assay [11] was inactive. The call (in assay [4]; in [17]; in assay [18]; with PPP2CA (gene 5515); in assay [12]; in [13]) was inactive. In addition, the result in assay [19] was inactive.

For `Oc1ccccc1Cl`, the outcome in [1] and in assay [2] was inactive.

Consider `CCCCCOC(=O)c1ccccc1C(=O)OCCCCC`, for which the result in assay [1] was inactive. In addition, the AC50 in assay [6] was 12.6 µM (active).

On to `CN(C)C(=O)Nc1ccc(Cl)cc1`, for which, in assay [1], the AC50 was 17.9 µM (active). Besides, in assay [2], the outcome was inactive.

As for `CCC[CH2][Sn]([Cl])([CH2]CCC)[CH2]CCC`, in [9], the AC50 is 12.8 µM (active).

With `CC(C)N(Cc1ccccc1)C(=O)C(C)(C)C`, the result in assay [9] was inactive.

With `Oc1ccc2ccc3cccc4ccc1c2c34`, the AC50 in assay [11] was 6.65 µM (active).

As for `O=C(Oc1ccc(Br)cc1)N1CCN2CCC1CC2`, the molecule was called inactive in [17].

With `CCC12COCN1COC2`, the result in [7] was inactive.

Take `CCCCOC(=O)c1ccccc1C(=O)OCc1ccccc1`: in [7], the call was inactive.

Regarding `N#CC(Br)(Br)C(N)=O`, the call in assay [8] was inactive.

In the case of `Nc1ccc([N+](=O)[O-])cc1`, the result in assay [8] was inactive.

As for `Cn1cc(-c2ccccc2)c(=O)c(-c2cccc(C(F)(F)F)c2)c1`, the outcome in [19] was inactive.
